According to PubChem BioAssay (Tox21):
“And” between values parts separate entries of the source, which are not always exact repeats. Identical values can stand only once. Inconclusive results are not listed. The source made the active and inactive calls. Calls follow the shape of the dose curve; as a rule, active = well fitted cell-killing curve with a large enough effect in the repeat runs; inconclusive = weak or mixed curves; inactive = no such curve, though single readings can be large or run the other way.

assay: qHTS assay for identifying genotoxic compounds that show differential cytotoxicity against isogenic chicken DT40 cell lines with known DNA damage response pathways - Rad54/Ku70 mutant cell line (AID 743015); conditions: DT40 Rad54/Ku70 mutant viability, CellTiter-Glo, 40 h; series mostly up to 66.8 µM; also: nearly all actives have a fitted effect of over 60% in size
Text: National Center for Advancing Translational Sciences [NCATS]
NIH Chemical Genomics Center [NCGC]
U.S. Environmental Protection Agency [EPA]
National Institutes of Environmental Health Sciences [NIEHS]
National Toxicology Program [NTP]
U.S. Food and Drug Administration [FDA]
DNA repair pathways play a critical role in cellular homeostasis by repairing DNA damage induced by endogenous processes and xenobiotics. Isogenic chicken DT40 cell lines deficient in different DNA repair pathways can be used to identify genotoxic compounds and aid in characterizing the nature of the DNA damage induced. Two DNA repair-deficient cell lines with disrupted genes, Rad54/Ku70 or Rev3, were used to screen the Tox21 10K compound library. Possible genotoxicity was based on the presence of a significant increase in cytotoxicity in one or more of the DNA repair-deficient cell lines compared to that observed in the parental DNA repair-proficient cell line. CellTiter Glo viability assay (Promega, Madison, WI) was used to measure cell viability in these cells after compound treatment. This assay includes the data from the Rad54/Ku70 mutant cell line.
Tox21 Assay Protocol Summary:
300 DT40 mutant cells in 5 uL/well were dispensed into white, solid-bottom 1536-well plates using a Multidrop Combi (ThermoFisher Scientific, Waltham, MA) dispenser. After the assay plates were incubated at 37 C/5% CO2 for approximately 0.5 hour, 23 nL of compounds dissolved in DMSO, positive controls or DMSO only was transferred into the assay plate by a pintool work station (Kalypsys, San Diego, CA). The assay plates were incubated at 37 C/5% CO2 for 40 hours. After 5 uL per well of CellTiter-Glo reagent was added into each well of the assay plates, the plates were incubated for 30 min at room temperature and the luminescence intensity of the plates was measured using a ViewLux (PerkinElmer, Shelton, CT) plate reader.
Potency is read from the fitted curve at half-maximal effect.

SMILES | Potency
CCN(C(=O)c1cc(C)cc(OC[C@H](C)Nc2ccncc2)c1)C(C)C | 17 µM (active)
CCN1/C(=C/C=C/c2sc3ccccc3[n+]2CC)Sc2ccccc21 | 0.0266 µM (active)
Cc1cc(C2CCCCC2)n(O)c(=O)c1 | 2.54 µM (active)
Cc1[nH]cnc1C[C@H]1CCc2c(C)c3ccccc3n2C1=O | 23.7 µM (active)
CCCCCCCCCCCC(=O)NCCCN(C)C | 6.86 µM (active)
C=CC(=O)OCCn1c(=O)n(CCOC(=O)C=C)c(=O)n(CCOC(=O)C=C)c1=O | 2.43 µM (active)
CN(C)C(=O)C1(N2CCCCC2)CCN(CC[C@@]2(c3ccc(Cl)c(Cl)c3)CN(C(=O)c3ccccc3)CCO2)CC1 | 5.71 µM (active)
N=C1N=C(N)c2cc3ccccc3cc21 | 27.3 µM (active)
Cn1cc(C(=O)[C@@H]2CCc3nc[nH]c3C2)c2ccccc21 | inactive
O=[N+]([O-])c1cc([N+](=O)[O-])c2ccc(S(=O)(=O)O)cc2c1O | inactive
C[C@H]1[C@H]2CC[C@H]3[C@@H]4CC=C5C[C@@H](N(C)C)CC[C@]5(C)[C@H]4CC[C@]23CN1C | 16.8 µM (active)
O=C(Nc1ccc(Oc2ccc(Cl)cc2)c(Cl)c1)c1cc(I)cc(I)c1O | inactive
CC(=O)S[C@@H]1CC2=CC(=O)CC[C@]2(C)[C@H]2CC[C@@]3(C)[C@@H](CC[C@@]34CCC(=O)O4)[C@H]12 | 8.41 µM (active) and 6.11 µM (active)
Cc1c(C)c2c(c(C)c1OC(=O)CCC(=O)O)CC[C@@](C)(CCC[C@H](C)CCC[C@H](C)CCCC(C)C)O2 | inactive
CCc1cc(Cc2cc(CC)cc(C(C)(C)C)c2O)c(O)c(C(C)(C)C)c1 | 15.4 µM (active)
ON=C1CCCC1 | inactive
O=C1CCCCCN1SSN1CCCCCC1=O | 15.4 µM (active)
COc1cc(-c2ccc(N=C=O)c(OC)c2)ccc1N=C=O | inactive
CC1=C(C(=O)OC(C)C)C(c2cccc([N+](=O)[O-])c2)C(C(=O)OC2CN(C(c3ccccc3)c3ccccc3)C2)=C(N)N1 (stereo not given) | 13.3 µM (active)
Cc1ccc2oc(CN(Cc3ccccc3)C(=O)Nc3c(F)cc(F)cc3F)c(-c3ccc(Cl)cc3)c2c1 | 14.9 µM (active)

SMILES | Potency
OCCCCCCCCCCCCBr | 5.53 µM (active)
Fc1ccc([C@@H]2CCNC[C@H]2COc2ccc3c(c2)OCO3)cc1 | 7.5 µM (active)
CC(C)(C)CC(C)(C)c1ccc(O)c(Cc2ccc(Cl)cc2Cl)c1 | 26.6 µM (active)
CC(C)c1ccc2c(c1)CC[C@H]1[C@](C)(CN)CCC[C@]21C | 5.45 µM (active)
CN(C)c1ccc(SC#N)cc1 | 38.6 µM (active)
CNc1ccc(O)cc1 | 10.8 µM (active)
CCCCCCCCCCn1cc[n+](CCCCCCCCCC)c1C | 0.122 µM (active)
Cc1cc2c(cc1C(F)(F)F)N(C(=O)Nc1ccc(Oc3cccnc3C)nc1)CC2 | 22 µM (active)
O=c1[nH]sc2ccccc12 | 0.686 µM (active)
CC(C)(C)C(=O)OCOC(=O)[C@@H]1N2C(=O)[C@@H](NC(=O)[C@H](N)c3ccccc3)[C@H]2SC1(C)C | inactive
CCCCCCCCOC(=O)c1ccc(O)cc1 | 60.9 µM (active)
N/C(=N\N=C\c1ccc(Cl)cc1)N/N=C/c1ccc(Cl)cc1 | inactive
CO[Si](CCCNc1ccccc1)(OC)OC | 8.63 µM (active)
O=C(Oc1ccccc1)c1ccccc1C(=O)Oc1ccccc1 | 17.2 µM (active)
CC(C)(C)c1ccc(C(=O)CCCN2CCC(OC(c3ccccc3)c3ccccc3)CC2)cc1 | 5.96 µM (active)
OCCN(CCO)c1nc(N2CCCCC2)c2nc(N(CCO)CCO)nc(N3CCCCC3)c2n1 | 10.6 µM (active)
Cc1cccc2c1cc1ccc3cccc4ccc2c1c34 | inactive
CC(C)OC(=O)c1cc2c(OCC(O)CNC(C)(C)C)cccc2[nH]1 (stereo not given) | 26.6 µM (active)
CCOc1nc2cccc(C(=O)OC(C)OC(=O)OC3CCCCC3)c2n1Cc1ccc(-c2ccccc2-c2nn[nH]n2)cc1 (stereo not given) | 17.2 µM (active)
CCCC(C)c1ccccc1O (stereo not given) | 61.1 µM (active)
